Measurements published in PubChem BioAssay AID1159580 (chemical genetic matrix, 2015).
The campaign covered roughly 5,500 compounds. About 2,000 (36%) were called active. Not shown: some 18% with an inconclusive outcome. No stated cut-off is given here; in the data, active means normalized growth mostly below about 0.91 (no sharp cut-off); inconclusive means no clear call, values can overlap the other calls; inactive means mostly above about 0.92. The list shows a part of the results.

Assay: chemical genetic growth profiling, strain panel (AID 1159580);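 further: tested at 20 µM; growth read once vehicle control cultures reached saturation at 30 °C; 1 = growth at the plate median or of vehicle wells; lower values mean less growth of the strain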
Conditions: growth OD

Measured: normalized growth

CCCCC1C(=O)N(c2ccccc2)N(c2ccc(O)cc2)C1=O (stereo not given)
inactive: S. cerevisiae deletion strains, locus YJR075W, strain HOC1, hits give low values 0.998 | S. cerevisiae deletion strains, locus YKL009W, strain mrt4, hits give low values 1.01 | S. cerevisiae deletion strains, locus YKL068W, hits give low values 0.987 | S. cerevisiae deletion strains, locus YKL085W, strain MDH1 (second series), hits give low values 0.993 | S. cerevisiae deletion strains, locus YKL085W, strain MDH1, hits give low values 0.993 | S. cerevisiae deletion strains, locus YKL160W, strain elf1, hits give low values 1.03 | S. cerevisiae deletion strains, locus YKL190W, strain CNB1, hits give low values 1 | S. cerevisiae deletion strains, locus YKR001C, strain vps1, hits give low values 0.927 | S. cerevisiae deletion strains, locus YKR026C, strain gcn3, hits give low values 1.01 | S. cerevisiae deletion strains, locus YKR091W, strain srl3, hits give low values 0.996 | S. cerevisiae deletion strains, locus YLL001W, strain dnm1, hits give low values 1.02 | S. cerevisiae deletion strains, locus YLL026W, hits give low values 1 | S. cerevisiae deletion strains, locus YLL041C, strain sdh2, hits give low values 1 | S. cerevisiae deletion strains, locus YLR027C, strain aat2, hits give low values 0.994 | S. cerevisiae deletion strains, locus YLR039C, strain RIC1, hits give low values 0.963 | S. cerevisiae deletion strains, locus YLR058C, strain SHM2, hits give low values 0.976 | S. cerevisiae deletion strains, locus YLR102C, strain apc9, hits give low values 0.996 | S. cerevisiae deletion strains, locus YLR113W, strain HOG1, hits give low values 0.948 | S. cerevisiae deletion strains, locus YLR221C, strain rsa3, hits give low values 1.02 | S. cerevisiae deletion strains, locus YLR258W, strain gsy2, hits give low values 0.998 | S. cerevisiae deletion strains, locus YLR262C, strain YPT6 (second series), hits give low values 0.956 | S. cerevisiae deletion strains, locus YLR262C, strain YPT6, hits give low values 0.903 | S. cerevisiae deletion strains, locus YLR268W, strain sec22, hits give low values 1.04 | S. cerevisiae deletion strains, locus YLR320W, strain mms22, hits give low values 1.04 | S. cerevisiae deletion strains, locus YLR330W, strain CHS5, hits give low values 0.996 | S. cerevisiae deletion strains, locus YLR342W, strain FKS1 (second series), hits give low values 0.99 | S. cerevisiae deletion strains, locus YLR342W, strain FKS1, hits give low values 1.01 | S. cerevisiae deletion strains, locus YLR357W, strain rsc2, hits give low values 1.01 | S. cerevisiae deletion strains, locus YLR370C, strain arc18, hits give low values 1 | S. cerevisiae deletion strains, locus YLR371W, strain rom2, hits give low values 0.971 | S. cerevisiae deletion strains, locus YLR384C, strain iki3, hits give low values 0.997 | S. cerevisiae deletion strains, locus YLR418C, strain cdc73, hits give low values 1 | S. cerevisiae deletion strains, locus YML016C, strain PPZ1, hits give low values 0.991 | S. cerevisiae deletion strains, locus YML032C, strain rad52, hits give low values 0.996 | S. cerevisiae deletion strains, locus YML120C, strain ndi1, hits give low values 1.01 | S. cerevisiae deletion strains, locus YML124C, strain tub3, hits give low values 0.99 | S. cerevisiae deletion strains, locus YMR058W, strain fet3, hits give low values 1 | S. cerevisiae deletion strains, locus YMR078C, strain ctf18, hits give low values 0.986 | S. cerevisiae deletion strains, locus YMR125W, strain sto1, hits give low values 1 | S. cerevisiae deletion strains, locus YMR129W, hits give low values 1.01 | S. cerevisiae deletion strains, locus YMR205C, strain PFK2, hits give low values 1.02 | S. cerevisiae deletion strains, locus YMR223W, strain ubp8, hits give low values 0.968 | S. cerevisiae deletion strains, locus YMR231W, strain pep5, hits give low values 1 | S. cerevisiae deletion strains, locus YMR307W, strain GAS1, hits give low values 0.952 | S. cerevisiae deletion strains, locus YNL067W, strain RPL9B, hits give low values 0.999 | S. cerevisiae deletion strains, locus YNL071W, strain lat1, hits give low values 0.997 | S. cerevisiae deletion strains, locus YNL153C, strain GIM3, hits give low values 0.984 | S. cerevisiae deletion strains, locus YNL183C, strain NPR1, hits give low values 0.954 | S. cerevisiae deletion strains, locus YNL209W, strain ssb2, hits give low values 1 | S. cerevisiae deletion strains, locus YNL233W, strain BNI4, hits give low values 0.989 | S. cerevisiae deletion strains, locus YNL248C, strain rpa49, hits give low values 1.03 | S. cerevisiae deletion strains, locus YNL250W, strain rad50, hits give low values 0.985 | S. cerevisiae deletion strains, locus YNL271C, strain bni1, hits give low values 1 | S. cerevisiae deletion strains, locus YNL298W, strain CLA4, hits give low values 0.987 | S. cerevisiae deletion strains, locus YNL307C, strain MCK1, hits give low values 0.987 | S. cerevisiae deletion strains, locus YNL322C, strain KRE1 (second series), hits give low values 1.02 | S. cerevisiae deletion strains, locus YNL322C, strain KRE1, hits give low values 0.993 | S. cerevisiae deletion strains, locus YNR049C, strain mso1, hits give low values 1.01 | S. cerevisiae deletion strains, locus YNR052C, strain pop2, hits give low values 0.996 | S. cerevisiae deletion strains, locus YOL006C, strain TOP1, hits give low values 0.982 | S. cerevisiae deletion strains, locus YOL012C, strain htz1 0.972 | S. cerevisiae deletion strains, locus YOL147C, strain pex11, hits give low values 0.998 | S. cerevisiae deletion strains, locus YOR001W, strain rrp6, hits give low values 0.989 | S. cerevisiae deletion strains, locus YOR061W, strain CKA2, hits give low values 0.959 | S. cerevisiae deletion strains, locus YOR069W, strain VPS5, hits give low values 1 | S. cerevisiae deletion strains, locus YOR070C, strain gyp1, hits give low values 1.02 | S. cerevisiae deletion strains, locus YOR080W, strain dia2, hits give low values 0.993 | S. cerevisiae deletion strains, locus YOR083W, strain WHI5, hits give low values 1.04 | S. cerevisiae deletion strains, locus YOR106W, strain vam3, hits give low values 1.02 | S. cerevisiae deletion strains, locus YOR136W, strain idh2, hits give low values 0.983 | S. cerevisiae deletion strains, locus YOR144C, strain elg1, hits give low values 0.985 | S. cerevisiae deletion strains, locus YOR184W, strain ser1, hits give low values 0.983 | S. cerevisiae deletion strains, locus YOR231W, strain MKK1, hits give low values 0.987 | S. cerevisiae deletion strains, locus YOR265W, strain rbl2, hits give low values 0.996 | S. cerevisiae deletion strains, locus YOR270C, strain vph1, hits give low values 1.03 | S. cerevisiae deletion strains, locus YOR290C, strain snf2, hits give low values 1.02 | S. cerevisiae deletion strains, locus YOR316C, strain cot1, hits give low values 0.989 | S. cerevisiae deletion strains, locus YPL051W, strain arl3, hits give low values 1.01 | S. cerevisiae deletion strains, locus YPL055C, strain LGE1, hits give low values 0.938 | S. cerevisiae deletion strains, locus YPL078C, strain atp4, hits give low values 1.02 | S. cerevisiae deletion strains, locus YPL106C, strain sse1, hits give low values 1.02 | S. cerevisiae deletion strains, locus YPL240C, strain hsp82, hits give low values 1.01 | S. cerevisiae deletion strains, locus YPL241C, strain CIN2, hits give low values 0.99 | S. cerevisiae deletion strains, locus YPL256C, strain CLN2, hits give low values 0.953 | S. cerevisiae deletion strains, locus YPR119W, strain clb2, hits give low values 0.982 | S. cerevisiae deletion strains, locus YPR141C, strain kar3, hits give low values 0.972 | S. cerevisiae deletion strains, locus YPR163C, strain tif3, hits give low values 0.986 | S. cerevisiae deletion strains, locus YPR167C, strain met16, hits give low values 0.987 | S. cerevisiae deletion strains, strain wtn01, hits give low values 1 | S. cerevisiae strains, strain wild type, hits give low values 1
